# From PubChem BioAssay
# Only some compounds are listed: those with a hit (about 2.4% of all), similar ones and a draw of the others.
# D2 ag-1: Beta-Arrestin HTS for Positive Allosteric Modulators of the Human D2 Dopamine Receptor: Agonists; D(2) dopamine receptor (Homo sapiens), P14416; DiscoveRx PathHunter D2 beta-arrestin, luminescence, 90 min; 100% = 57 uM dopamine signal; activation, % (no concentration beside the values); hit rate 0.084% among 360,000; in the data active = activation above about 40%; inconclusive = between about 15% and that limit
# Target sequence (P14416 whole entry, looked up): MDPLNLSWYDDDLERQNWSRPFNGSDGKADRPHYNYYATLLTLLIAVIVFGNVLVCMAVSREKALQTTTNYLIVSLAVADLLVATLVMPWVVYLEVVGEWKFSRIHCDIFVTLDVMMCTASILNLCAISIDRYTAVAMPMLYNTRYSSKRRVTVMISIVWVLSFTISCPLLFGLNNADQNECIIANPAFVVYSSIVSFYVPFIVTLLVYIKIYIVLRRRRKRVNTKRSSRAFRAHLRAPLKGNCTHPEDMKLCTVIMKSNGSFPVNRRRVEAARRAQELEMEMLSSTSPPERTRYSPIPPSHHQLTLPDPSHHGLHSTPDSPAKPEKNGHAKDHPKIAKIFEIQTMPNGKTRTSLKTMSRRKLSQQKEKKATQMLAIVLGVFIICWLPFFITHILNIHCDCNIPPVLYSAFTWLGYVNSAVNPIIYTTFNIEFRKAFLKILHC
#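 DiscoveRx PathHunter D2 beta-arrestin cells (2,100/well) attached overnight, then compound-stimulated 90 min at 37 C in HBSS/10 mM HEPES/0.1% Tween-20 buffer; beta-galactosidase complementation read by luminescence after 1 h at ambient temperature. Dopamine 57 uM final (EC100) as control.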
# D2 ag-2: HTS Assay for Allosteric Agonists of the Human D2 Dopamine Receptor: Primary Screen for Agonists; HEK293 T-REx D2 cells, calcium flux agonist mode; activation, % at 2 µM; hit rate 0.53% among 340,000;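 active = activation over 3 SD above normal in the single-dose calcium agonist read, cut at about 30% in these data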
#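 In this primary screen, compounds producing a positive calcium signal within 180 s of addition to tetracycline-induced, force-coupled HEK293 Trex D2 cells are flagged; cells are dye-loaded with a no-wash calcium kit beforehand.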
# D2 PAM-1: HTS Assay for Positive Allosteric Modulators of the Human D2 Dopamine Receptor: Primary Screen for Potentiators; AID 485347, 2010; hit rate 0.34% among 340,000; D(2) dopamine receptor (Homo sapiens), P14416; HEK293 T-REx D2, calcium flux, EC20 dopamine potentiation; potentiation, % at 10 µM;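 active = potentiation over 3 SD above the plate norm, cut at about 30% in these data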
#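 Potentiation of an EC20 dopamine calcium response is measured in a force-coupled, tetracycline-inducible Hek293 Trex D2 line. Compound-only kinetic reads over 180 s flag agonists before dopamine addition.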
# D2 PAM-2: Beta-Arrestin HTS for Positive Allosteric Modulators of the Human D2 Dopamine Receptor: Potentiators; AID 624464, 2012; D(2) dopamine receptor (Homo sapiens), P14416; DiscoveRx D2 beta-arrestin cells, luminescence, 90 min; 100% = 57 uM dopamine signal; potentiation, % (test concentration not listed); hit rate 0.23% among 360,000; in the data active = potentiation above about 50%; inconclusive = mostly about 30% to 49%
#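 D2 cells co-treated with compound plus 50 nM dopamine (EC20) for 90 min at 37 deg C to detect potentiation. Beta-arrestin recruitment was read as enzyme-fragment luminescence after 1 h at ambient temperature. Full response was set by 57 uM dopamine.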
# D2 antag: HTS Assay for Allosteric Antagonists of the Human D2 Dopamine Receptor: Primary Screen for Antagonists; D(2) dopamine receptor (Homo sapiens), P14416; hit rate 2% among 340,000; inhibition, % at 10 µM; HEK293 TREx D2 cells, calcium flux, dopamine EC80; in the data active = inhibition above about 30%; inactive = below that, where a call was filed
#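 Overnight-induced (tetracycline, 30 C) HEK293 T-REx cells carrying force-coupled D2 receive a no-wash calcium dye, then compound, then EC80 dopamine at 180 s; signals are read kinetically throughout.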
# Hits are given with their value; n = inactive; u = inconclusive; x = no result shown.
SMILES,D2 ag-1,D2 ag-2,D2 PAM-1,D2 PAM-2,D2 antag
Cc1ccc2c(=O)n(-c3cccc(Cl)c3)c(=O)[nH]c2c1,x,n,n,x,x
COc1ccc(OCC(=O)N2CCN(Cc3ccc4c(c3)OCO4)CC2)cc1,n,n,n,n,n
Cc1ccc(OCC(=O)N2CCN(Cc3ccc(F)cc3)CC2)cc1,x,n,n,x,x
CC(=O)NC1=C(N2CC2C)C(=O)C(NC(C)=O)=C(N2CC2C)C1=O (configuration not stated),n,x,x,95,x
COc1ccc(NC(=O)CN2C(=O)CN=C(c3ccccc3)c3ccccc32)c(OC)c1,x,n,n,x,x
CC1CCN(CC#CCOc2ccc(Cl)cc2)CC1,n,n,n,n,86
COc1ccc(CN2CCN(C(=O)COc3ccccc3)CC2)c(OC)c1,x,n,n,x,x
CCCC(=O)NC1=C(N2CC2)C(=O)C(NC(=O)CCC)=C(N2CC2)C1=O,n,x,x,n,x
CSc1ccc(CN2CCN(Cc3ccccc3Cl)CC2)cc1,n,n,n,n,70
Cc1cc(NC(=O)c2cccn(Cc3cccc([N+](=O)[O-])c3)c2=O)no1,x,n,n,x,x
COc1ccc(C2CN(C)CC2C(=O)c2ccc(F)cc2)cc1Cl (configuration not stated),n,n,n,n,69
COC(=O)C1=C(c2ccc(OCc3ccccc3)cc2)C[C@@H]2CC[C@H]1N2C(=O)NC1CCN(Cc2ccccc2)CC1,n,n,n,n,70
COC(=O)C1C=C2c3cccc4[nH]cc(c34)CC2N(C)C1 (configuration not stated),x,79,n,x,62
COc1ccc2c(CCN)c[nH]c2c1,n,n,n,n,n
COc1ccccc1CN1CCN(C(=O)COc2ccccc2)CC1,n,n,n,n,33
O=C(Nc1ccc2c(c1)OCO2)c1cccn(Cc2ccccc2)c1=O,x,x,n,x,x
COc1cccc(CNCCc2c[nH]c3ccccc23)c1OC,n,n,n,n,52
CNCCc1c[nH]c2ccccc12,n,n,n,n,n
CCOC(=O)C1(CCc2ccccc2)CCN(Cc2cccc3c2OCO3)CC1,n,n,n,n,47
CNC(C)Cc1ccccc1Sc1ccc(O)cc1 (configuration not stated),n,n,n,n,67
O=C1NC(=O)N(Cc2ccco2)C(=O)/C1=C/C=C/c1ccco1,n,n,n,n,34
COc1ccc(CN2CC=C(c3ccc(F)cc3)CC2)cc1Br,n,n,n,n,63
COc1ccc(CN2CCN(Cc3ccccc3F)CC2)cc1,n,n,n,n,31
O=C1CN=C(c2ccccc2)c2cc(Cl)ccc2N1,n,x,x,n,x
Cc1cccc(N2CCN(CCc3ccccc3)CC2)c1C,n,n,n,n,n
SMILES,D2 ag-1,D2 ag-2,D2 PAM-1,D2 PAM-2,D2 antag
Cc1ccc(-c2nc(CN3C(=O)CN=C(c4ccccc4)c4ccccc43)c(C)o2)cc1,x,x,n,x,x
Cc1ccsc1C(=O)C1CCCN(Cc2ccn[nH]2)C1 (configuration not stated),n,n,n,n,n
COc1ccccc1N=Cc1c(O)n(C)c(=O)n(C)c1=O,n,n,n,n,35
CC1CCC2[C@@H](C)C(=O)OC3O[C@]4(C)CCC1C32OO4 (some centres not stated),u,x,x,53,x
Cn1c(=O)n(C)c2cc(CNCCc3ccccc3)ccc21,x,n,x,x,x
O=[N+]([O-])c1cccc(CN2CC=C(c3ccc(F)cc3)CC2)c1,n,n,n,n,73
OC(CNC1CCCCC1)C(F)(F)F (configuration not stated),n,n,n,n,40
N=Cc1c(O)n(-c2ccccc2)c(=O)n(-c2ccccc2)c1=O,n,n,n,64,n
OC1(c2ccc(F)cc2)CCNC1 (configuration not stated),n,n,n,n,86
CC1(C)CSC(=NCc2ccccc2)N1,n,73,n,n,56
COc1ccc(C(=O)C2CCCN(C3CSCCSC3)C2)c(OC)c1 (configuration not stated),n,n,n,n,57
CSc1ncc(CN2CCCC(C(=O)c3ccccc3SC)C2)cn1 (configuration not stated),n,n,n,n,n
COC(=O)C1=C(c2ccc(-c3ccccc3)c(F)c2)C[C@@H]2CC[C@H]1N2C(=O)NC1Cc2ccccc2C1,n,n,n,n,38
Fc1ccc(CNCCc2ccc3c(c2)OCO3)cc1,n,n,n,n,n
Nc1c([N+](=O)[O-])cc(F)c(N2CCNCC2)c1Br,n,n,n,n,n
COc1ccccc1-n1c(-c2ccccc2)nc2ccccc2c1=O,n,n,n,n,40
COc1ccc2c(c1OC)CN1CCc3cc4c(cc3C1C2)OCO4 (configuration not stated),n,n,n,n,86
O=C(c1ccc2c(c1)N(Cc1c(F)cccc1Cl)C(=O)c1ccccc1S2)N1CCC2(CC1)OCCO2,x,n,n,x,x
CN(C)c1cccc(CN2CCN(c3ccccc3)CC2)c1,n,x,x,n,x
CCN(CC)c1ccc(/C=N/c2sc3c(c2C#N)C2CCN3CC2)c(O)c1,n,34,n,n,n
O=C(Nc1ccccc1)Oc1ccccc1,n,n,n,n,n
COc1ccc2[nH]cc(CCN)c2c1,n,34,n,n,n
CC(C)(C)NC(=O)C1CC2CCCCC2CN1 (configuration not stated),n,n,n,n,64
O=S1(=O)N(Cc2ccccc2Cl)CCCN1Cc1ccccc1Cl,x,n,n,x,x
CC1=NN=C(c2ccc(N)cc2)c2cc3c(cc2C1)OCO3,70,n,n,n,n
SMILES,D2 ag-1,D2 ag-2,D2 PAM-1,D2 PAM-2,D2 antag
CCCc1nc(SC)ncc1C(=O)Nc1ccc(Cl)cc1C(=O)c1ccccc1,x,n,x,x,x
CCOC(=O)c1ccc(NC(=O)c2c(O)[nH]c(=O)[nH]c2=O)cc1,n,54,n,n,n
O=C(COc1ccc(Br)cc1)Nc1ccc(Cl)cc1C(=O)c1ccccc1,x,n,n,x,x
Cc1ccc(NC(=O)N(Cc2ccc3c(c2)OCO3)C2CCN(Cc3ccccc3)CC2)cc1Cl,x,n,x,x,x
CCCCn1c(O)c(/C=N/N2CCOCC2)c(=O)[nH]c1=S,n,n,n,n,n
CCOc1ccc2nc(NC(=O)c3cccn(Cc4ccc(Cl)cc4)c3=O)sc2c1,x,x,n,x,x
